In PubChem BioAssay (NCI):
Compounds without any hit were thinned out: in the full panel of roughly 83,000, 20% have a hit.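 Single-dose data. Exposure time 48 hours. Values below 10 considered active.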 A number with no mark means an inactive call. Activity calls are given as the source filed them.

Assays:
Assay in all cases: NCI-60 one-dose screen, 48 h (100 = growth as untreated, 0 = no growth, -100 = all killed)
Conditions in all cases: 10 µM unless noted
[1] = test system: T-47D breast
[2] = test system: BT-549 breast
[3] = test system: MDA-MB-435 melanoma
[4] = test system: SW-620 colon
[5] = test system: MCF7 breast
[6] = test system: HCT-116 colon
[7] = test system: HCC-2998 colon
[8] = test system: KM12 colon

| Structure (SMILES) | growth [1] | growth [2] | growth [3] | growth [4] | growth [5] | growth [6] | growth [7] | growth [8] |
| --- | --- | --- | --- | --- | --- | --- | --- | --- |
| COc1ccccc1-c1nc2ccc3[nH]ncc3c2c2c1CCCC2 | 74.2% | 77.1% | 64.4% | 82.6% | 68.7% | 64.9% | 113% | 31% |
| COc1ccccc1/C=C/C1=C(C)CCC(c2ccccc2OC)C1C (centres undefined) | 61.9% | -16.3% (active) | -3.28% (active) | 18.2% | 7.88% (active) | 2.8% (active) | -12.5% (active) | 6.67% (active) |
| CS(=O)(=O)Nc1cc(-c2ccc3ncnc(Nc4cccc(Cl)c4)c3c2)cnc1Cl | -22.9% (active) | -15.5% (active) | 8.58% (active) | 11.5% | 5.3% (active) | -26.9% (active) | 2.63% (active) | 5.4% (active) |
| O=C(/C=C/C12c3ccccc3C(c3ccccc31)C1C(=O)NC(=O)C12)c1cccs1 (centres undefined) | 39.9% | 33.5% | 4.93% (active) | 27.1% | 14.2% | 14.4% | 99.4% | 22.6% |
| CC1=NC(=S)NC(c2ccccc2)/C1=C1/CC(c2ccccc2O)NN1 (centres undefined) | 100% | 99.6% | 103% | 100% | 102% | 99.6% | 113% | 104% |
| COc1ccc(S(=O)(=O)Oc2ccc(-c3sc4cc(OS(=O)(=O)c5ccc(OC)cc5)ccc4c3C(=O)c3ccc(OCCN4CCCCC4)cc3)cc2)cc1 | 94.2% | 94.1% | 105% | 108% | 91.3% | 98.8% | 105% | 99.1% |
| C=C1C(=O)O[C@H]2[C@H]1CC/C(COC(=O)NCc1ccc(Cn3c(=O)sn(CCCC)c3=O)cc1)=C\CC[C@@]1(C)O[C@@H]21 | 26.2% | 53.3% | 40.8% | -47% (active) | 7.24% (active) | 3.34% (active) | 97.7% | 101% |
| NCCNc1ccc([N+](=O)[O-])cc1 | 106% | 103% | 113% | 112% | 101% | 98.8% | 115% | 115% |
| O=C(Nc1cccc(Cn2c(=O)[nH]c3ccc(Oc4ncccn4)cc3c2=O)c1)c1cccc(Cl)c1 | 20.6% | 43.8% | 42.5% | 83.3% | 40.2% | 52.6% | 84.6% | 55% |
| COc1ccc(CNc2c3ccccc3nc3ccccc23)cc1OC | 25.8% | 42.1% | 29.4% | 16% | 0.674% (active) | 12.2% | 30.1% | 31.6% |
| Cc1ccc2nc(/C=C/c3ccc(N(C)C)cc3)cc(C)c2c1 | 34.7% | 32.3% | -5.17% (active) | 10.9% | 10.1% | 22.8% | 63.9% | 21.5% |
| NS(=O)(=O)Oc1cccc(-c2nc3sccn3c2-c2ccccc2)c1 | 36.2% | 54% | 3.29% (active) | 35.5% | 26.1% | 23.5% | 87.4% | 48.4% |
| COc1ccc(NC(=O)c2sc3nc(C)c(C(=O)c4ccccc4)cc3c2N)cc1 | 91% | 113% | 98% | 90.9% | 88.8% | 108% | 103% | 95.3% |
| Cc1ccc(C(F)(F)F)cc1N1CCN(C(=O)[C@H]2C[C@H]2c2ccc(C(F)(F)F)nc2)CC1 | 68.4% | 88.2% | 103% | 105% | 91.2% | 93.4% | 101% | 91.8% |
| O=C1c2ccccc2-c2c1c1ccncc1c(=O)n2CCCn1ccnc1 | 23.6% | 46.7% | 86.3% | 18.7% | 9.35% (active) | 5.31% (active) | 73.9% | 32.8% |
| Cc1cc([N+](=O)[O-])ccc1NC(=O)c1ccc2c(c1)nc(-c1ccccc1)n2C1CCCCC1 | 59.8% | 77.1% | 92.2% | 97.6% | 77% | 65.7% | 88.3% | 69.3% |
| O=C(O)CCCN1C(=O)CSC1=S | 97.7% | 99.8% | 97.7% | 114% | 90.9% | 102% | 104% | 101% |
| COc1ccccc1NC(=O)n1c(=O)cc(C)c2ccc(O)cc21 | 99.8% | 107% | 105% | 109% | 101% | 107% | 95.9% | 101% |
| C(=N\Nc1nnc2n1N=C(c1ccccc1)CS2)/c1ccc(OCc2ccccc2)cc1 | 84.5% | 103% | 99.8% | 113% | 82.9% | 100% | 120% | 102% |
| NC(=N\N=C/c1ccc(Cl)cc1Cl)/C(N)=N\N=C/c1ccc(Cl)cc1Cl | 10.8% | 111% | 82.6% | 63.4% | 87% | 21.9% | 88.8% | 84% |
| O=c1oc2ccccc2cc1-c1nn(-c2ccccc2)cc1/C=N/Nc1nc(-c2ccccc2)c(N=Nc2ccccc2)s1 | 57.4% | 61.8% | -27.8% (active) | 43.4% | 44.3% | 56.9% | 85.6% | 44.7% |
| CC(=O)[C@H]1CC[C@]2(C)[C@@H]1CC[C@@H]1[C@@]3(C)C/C(=C/c4cccnc4)C(=O)C(C)(C)[C@@H]3CC[C@]12C | 13.6% | 50.6% | 75.1% | 61.9% | 34.8% | 33.2% | 99.9% | 49.1% |
| CCN1CCN(c2cc(C(=O)Nc3cccc(Nc4ccc5c(OC)cccc5n4)c3)cc(C(F)(F)F)c2)CC1 | 11% | 69.6% | 1.29% (active) | 3.22% (active) | -45.3% (active) | 24.3% | -53.3% (active) | -10.3% (active) |
| Cc1ccc(S(=O)(=O)N(CCC(=O)O)c2ccccc2)cc1 | 100% | 93.2% | 107% | 104% | 91.8% | 95.1% | 112% | 98.9% |
| O=C(OCC(O)(CO)C(=O)NC12CC3CC(CC(C3)C1)C2)c1ccc(Cl)cc1 (centres undefined) | 88.9% | 102% | 101% | 103% | 91.6% | 99.8% | 106% | 103% |
| CSc1nc(N)c2c(n1)NC(c1ccccc1)C1CCc3ccccc3C1=N2 (centres undefined) | 33.5% | 73.9% | 55.9% | 67.7% | 57.1% | 32.3% | 88.8% | 48.3% |
| O=C1N/C(=N/N=C(c2ccccc2)c2ccccc2)S/C1=C\c1ccc(Br)cc1 | 84.7% | 97% | 103% | 90.7% | 99.6% | 81.8% | 99.5% | 92.9% |
| Brc1ccc(-c2nn(-c3ccccc3)cc2-c2nn[nH]n2)s1 | 89.6% | 93.2% | 103% | 97.1% | 86.7% | 88.5% | 97.6% | 99.7% |
